Compound activity deposited in PubChem by several laboratories.
Shown are actives, neighbours in structure and some others; about 9.7% of the full set was active somewhere.
Abs 340nm – absorbance at 340 nm | compound absorbance at 340 nm, fold over control | fold change at 10 µM | 65,000 tested, under 10 active | AID 708;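 active means at 10 µM dose, initial 340 nm absorbance at least 2 fold that of control wells; inactive means change under 2 fold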;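 further: initial absorbance extrapolated from kinetic A340 decline of NADH oxidation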
M1 agonist – agonists of M1 muscarinic receptor. CHO-M1 cells, Fluo-4 calcium fluorescence, agonist mode; stronger effect = higher value. B-score at 10 µM. 3% of 64,000 active. AID 626;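 active means fluorescence rise, raw or as B-score row- and column-corrected plate score, outside the 99.7% band of its plate's samples, either direction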
BAP1 inh – human BAP1 deubiquitinase inhibition | Q92560 | calls only at 20 µM | 0.48% of 72,000 active | recombinant BAP1, Ub-AMC hydrolysis fluorescence kinetic; stronger effect = lower value;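 active means activity remaining at or below 50% of control, provided the compound also passes the data quality filters; inactive means the rest, including low values that fail the filters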;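 further: 100% = DMSO wells rate and 0% = substrate alone blank rate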
WNV NS2B-NS3 inh – blocks West Nile virus NS2B-NS3 protease activity; 0.18% of 65,000 active; AID 577; z-score (concentration not given with the values); WNV NS2B-NS3 protease, fluorogenic substrate Ex360/Em465; stronger effect = lower value; in the data active means z-score below about -3
Fluor 339 460 – intrinsic fluorescence of library compounds, ex339/em460 – biochemical, MLSMR library, data from DPM-DC assay, artefact control, profiling panel; compound autofluorescence, ex339/em460 nm, NADH buffer; stronger effect = higher value; 1 = no-compound wells, NADH background; 5.5% of 65,000 active; AID 709; fluorescence fold increase at 10 µM;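 active means at 10 µM, mean starting fluorescence two-fold or more over control wells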;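 further: signal is the first read of a kinetic run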
M1 antagonist – antagonists of rat M1 muscarinic receptor; P08482; CHO-M1 cells, Fluo-4 calcium, ACh EC80 antagonist mode; stronger effect = lower value; B-score at 10 µM; 3.4% of 64,000 active;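 active means calcium fluorescence response, raw or row-and-column corrected B-score, differing from the plate sample mean either way at a set confidence level, mostly lower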
Target sequence (P08482 whole entry, looked up): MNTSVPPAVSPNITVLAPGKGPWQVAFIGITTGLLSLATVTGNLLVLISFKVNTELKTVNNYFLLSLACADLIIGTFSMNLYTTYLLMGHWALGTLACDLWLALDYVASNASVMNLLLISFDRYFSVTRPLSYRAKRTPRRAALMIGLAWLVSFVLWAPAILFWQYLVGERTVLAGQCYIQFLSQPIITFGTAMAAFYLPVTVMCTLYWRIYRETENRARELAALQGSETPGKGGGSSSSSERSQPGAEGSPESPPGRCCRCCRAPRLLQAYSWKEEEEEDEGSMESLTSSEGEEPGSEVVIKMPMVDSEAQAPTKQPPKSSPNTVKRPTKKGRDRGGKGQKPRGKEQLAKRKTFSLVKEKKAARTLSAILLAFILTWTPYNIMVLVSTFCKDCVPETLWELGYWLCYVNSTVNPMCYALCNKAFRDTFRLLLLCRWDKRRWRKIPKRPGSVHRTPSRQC
Numbers without * were called inactive.

Results for CCC(=O)Nc1nn(C)c2nc3c(C)cccc3cc12 ?
Abs 340nm: 1.01; M1 agonist: 0.636; BAP1 inh: inactive; WNV NS2B-NS3 inh: -0.22; Fluor 339 460: 1.36; M1 antagonist: 1.13

What do the screens show for `COC(=O)c1c(NC(=O)c2ccco2)sc(C(=O)Nc2ccc(F)cc2)c1C`?
Abs 340nm: 1.09; M1 agonist: 0.00468; WNV NS2B-NS3 inh: 0.62; Fluor 339 460: 3.89*; M1 antagonist: 0.787

What do the screens show for `O=C(c1ccccc1Cl)N1CCN(c2ccc(F)cc2)CC1`?
BAP1 inh: inactive

How did CCc1nnc(NC(=O)CSc2nnc(-c3ccccc3NC(=O)c3ccccc3)o2)s1 do in these assays?
Abs 340nm: 1.11; M1 agonist: 1.03; BAP1 inh: inactive; WNV NS2B-NS3 inh: -0.88; Fluor 339 460: 2.14*; M1 antagonist: -0.177

How did CN(C)c1ccc(-c2nc3ccccc3n2C)cc1 do in these assays?
Abs 340nm: 1.08; M1 agonist: -0.0365; WNV NS2B-NS3 inh: -0.67; Fluor 339 460: 3.62*; M1 antagonist: -0.0524

How did Cc1cc(-c2ccccc2)nc(N2CCC(C(=O)NC(C)C)CC2)n1 do in these assays?
Abs 340nm: 0.95; M1 agonist: 0.0925; WNV NS2B-NS3 inh: 0.78; Fluor 339 460: 3.27*; M1 antagonist: 0.385

How did COc1cc2c(cc1OC)-c1cc(NC3CCCCC3)nc(=O)n1CC2 do in these assays?
Abs 340nm: 1.11; M1 agonist: 0.392; BAP1 inh: inactive; WNV NS2B-NS3 inh: 0.51; Fluor 339 460: 1.72; M1 antagonist: 1.09

How did COc1ccc2[nH]c(=O)c(-c3noc(-c4ccccc4)n3)cc2c1 do in these assays?
Abs 340nm: 1.04; M1 agonist: 0.0454; WNV NS2B-NS3 inh: -0.85; Fluor 339 460: 3.57*; M1 antagonist: 0.129

How did Cc1cc(CNC(=O)Cc2c(F)cccc2Cl)nn1C do in these assays?
Abs 340nm: 1.03; M1 agonist: -1.1; BAP1 inh: inactive; WNV NS2B-NS3 inh: -0.89; Fluor 339 460: 1.06; M1 antagonist: 0.0201

How did O=S(=O)(c1ccccc1)c1nc(-c2ccco2)oc1N1CCOCC1 do in these assays?
Abs 340nm: 1.03; M1 agonist: -0.749; BAP1 inh: inactive; WNV NS2B-NS3 inh: -0.24; Fluor 339 460: 1.07; M1 antagonist: 0.495

How did CC(=O)Nc1ccc(S(=O)(=O)c2c(N)n(CCN3CCOCC3)c3nc4ccccc4nc23)cc1 do in these assays?
Abs 340nm: 1.15; M1 agonist: 0.711; WNV NS2B-NS3 inh: 0.58; Fluor 339 460: 2.27*; M1 antagonist: -0.00543

Results for N#Cc1cc2cc3c(cc2nc1N1CCCCC1)OCCO3 ?
Abs 340nm: 1.05; M1 agonist: -3.43; BAP1 inh: inactive; WNV NS2B-NS3 inh: 1.24; Fluor 339 460: 2.95*; M1 antagonist: 0.474

Results for COCCNC(=O)c1c(N)n(-c2cccc(C)c2)c2nc3ccccc3nc12 ?
Abs 340nm: 1; M1 agonist: 0.0174; BAP1 inh: inactive; WNV NS2B-NS3 inh: 0.46; Fluor 339 460: 3.87*; M1 antagonist: -0.358

What do the screens show for `COc1nc(Nc2ccc(-c3nc4ccccc4o3)cc2)nc(N2CCOCC2)n1`?
Abs 340nm: 1.1; M1 agonist: 0.455; WNV NS2B-NS3 inh: 0.59; Fluor 339 460: 3.68*; M1 antagonist: 1.48

Results for Cc1ccc(C(=O)CSc2nnc(-c3ccco3)n2CC2CCCO2)cc1 (stereo not given) ?
Abs 340nm: 0.97; M1 agonist: 0.0709; BAP1 inh: inactive; WNV NS2B-NS3 inh: 0.15; Fluor 339 460: 1.08; M1 antagonist: 1.94*

How did CC1=CC(=C2N=C(c3ccccc3)OC2=O)C=C(C)O1 do in these assays?
Abs 340nm: 1.04; M1 agonist: 0.873; BAP1 inh: inactive; WNV NS2B-NS3 inh: -0.5; Fluor 339 460: 1.06; M1 antagonist: 0.286

Results for COC(=O)c1c(NC(=O)c2ccco2)sc(C)c1C ?
Abs 340nm: 1.11; M1 agonist: -0.462; WNV NS2B-NS3 inh: -0.59; Fluor 339 460: 2.09*; M1 antagonist: -0.365

Results for O=[N+]([O-])c1cc(Cl)cc(C=Nc2ccc3oc(-c4cccc(I)c4)nc3c2)c1O ?
BAP1 inh: inactive
